Experimental data from PubChem BioAssay (NCATS).
“And” between values parts separate entries of the source, which are not always exact repeats. Equal entries are not always repeated. Inconclusive results are not listed. A call without a number means that no potency is given here. Unmarked numbers belong to inactive results. The source made the active and inactive calls. Unless noted, calls come from the whole dose curve; as a rule, active = well fitted curve in the direction sought with a large enough effect; inconclusive = small, poorly fitted or top-dose-only effect, or another doubt; inactive = no such curve, though single readings can be large; an effect the other way counts as inactive or inconclusive.

What was measured:
[1] = qHTS for Inhibitors of Plasmodium falciparum (DD2) proliferation (AID 504314);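 note: parasite DNA measured by SYBR Green fluorescence after red cell lysis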
How it was run: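 SYBR Green growth assay: 72 h compound exposure of infected red cells (2.5% hematocrit, 0.3% parasitemia), then lysis and overnight dye staining, fluorescence 485/535 nm. Values scaled between DMSO and 0.29 uM artemisinin controls.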

[2] = qHTS for Inhibitors of Plasmodium falciparum (GB4) proliferation (AID 504315); note: nearly all actives have a fitted effect of over 50% in size; note: potency is the fitted concentration of half-maximal effect
How it was run: (§1)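 Parasite growth measured as SYBR Green DNA fluorescence (ex 485, em 535 nm) after overnight lysis following 72 h culture at 37 °C, 0.3% parasitemia, 2.5% hematocrit. Values normalized against DMSO and 0.29 uM artemisinin controls, with plate-stack correction.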

[3] = qHTS for Inhibitors of Plasmodium falciparum (7G8) proliferation (AID 504316); note: nearly all actives have a fitted effect of over 65% in size; note: potency is the fitted concentration of half-maximal effect
How it was run: as §1

[4] = qHTS for Inhibitors of Plasmodium falciparum (HB3) proliferation (AID 504318); note: nearly all actives have a fitted effect of over 60% in size; note: potency is the fitted concentration of half-maximal effect
How it was run: as §1

[5] = target: Atrial natriuretic peptide receptor 1 (Homo sapiens) (UniProt P16066); assay: Natriuretic polypeptide receptor (hNpr1) antagonism - Pilot CMLD screen (AID 1347052; calls by dose curve;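 note: cGMP level read as GloSensor luciferase luminescence after agonist stimulation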; note: potency is the fitted concentration of half-maximal effect)
Chain of Atrial natriuretic peptide receptor 1 (Homo sapiens) (P16066 whole entry, looked up): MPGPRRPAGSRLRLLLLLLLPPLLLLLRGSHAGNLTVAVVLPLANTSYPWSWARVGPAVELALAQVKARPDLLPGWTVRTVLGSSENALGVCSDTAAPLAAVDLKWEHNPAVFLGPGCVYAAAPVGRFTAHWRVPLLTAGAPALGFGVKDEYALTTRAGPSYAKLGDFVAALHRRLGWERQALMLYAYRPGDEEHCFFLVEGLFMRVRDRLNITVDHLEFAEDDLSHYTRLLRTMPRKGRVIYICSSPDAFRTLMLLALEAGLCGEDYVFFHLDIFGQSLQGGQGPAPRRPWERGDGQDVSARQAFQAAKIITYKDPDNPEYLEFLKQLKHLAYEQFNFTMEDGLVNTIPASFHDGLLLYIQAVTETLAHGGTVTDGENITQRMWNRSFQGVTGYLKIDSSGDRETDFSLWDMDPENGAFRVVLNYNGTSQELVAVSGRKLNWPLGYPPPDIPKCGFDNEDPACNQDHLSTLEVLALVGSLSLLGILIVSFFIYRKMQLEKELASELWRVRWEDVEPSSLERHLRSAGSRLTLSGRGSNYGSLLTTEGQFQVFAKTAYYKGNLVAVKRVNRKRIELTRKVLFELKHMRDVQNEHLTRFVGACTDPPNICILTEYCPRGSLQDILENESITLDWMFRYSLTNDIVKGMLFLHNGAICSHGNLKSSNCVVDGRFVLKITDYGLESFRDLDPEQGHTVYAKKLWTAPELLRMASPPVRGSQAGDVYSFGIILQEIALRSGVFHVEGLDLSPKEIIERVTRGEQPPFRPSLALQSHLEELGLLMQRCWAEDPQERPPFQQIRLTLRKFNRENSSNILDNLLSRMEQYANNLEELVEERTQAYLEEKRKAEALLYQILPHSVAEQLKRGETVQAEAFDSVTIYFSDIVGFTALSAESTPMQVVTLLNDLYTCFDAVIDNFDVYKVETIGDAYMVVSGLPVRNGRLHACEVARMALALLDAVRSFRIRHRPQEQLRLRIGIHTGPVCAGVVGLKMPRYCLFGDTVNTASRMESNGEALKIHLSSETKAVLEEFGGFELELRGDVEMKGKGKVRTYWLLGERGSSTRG

[6] = qHTS for Inhibitors of Plasmodium falciparum (CP250) proliferation (AID 504320)
How it was run: as §1

Compound | Potency [1] | Potency [2] | Potency [3] | Potency [4] | Potency [5] | activity, negative = inhibition [1] | Potency [6]
COCCN1C(=O)N[C@@H](c2ccccc2)[C@H](C(C)=O)[C@H]1C | inactive | inactive | inactive | inactive | inactive | – | –
Cc1cccc(C)c1Nc1oc(-c2ccccc2)nc1C(C)(C)C | inactive | inactive | inactive | inactive | inactive | – | –
COC(=O)NCC=Cc1nc(CCCO)co1 | inactive | inactive | inactive | inactive | inactive | – | –
CC1(OC(=O)c2cnc3ccccc3n2)C(=O)C=C2C=C(C3CC3)OC=C2C1=O (centres undefined) | inactive | inactive | inactive | inactive | inactive | – | –
COC(=O)[C@H]1O[C@@H](c2cc(OC)c(C)c(OC)c2O)[C@H](C)[C@@H](O)[C@@H]1C | inactive | inactive | inactive | inactive | inactive | – | –
CC(CCN1CCCCc2nc(C)c(C)cc21)=NO[C@@H](C)CN1CCCCc2nc(C)c(C)cc21 | inactive | inactive | inactive | inactive | inactive | – | –
CCCC[C@@H]1CN2[C@@H](CC[C@H](C)[C@@H]2c2ccc(Br)cc2)C(=O)O1 | inactive | inactive | inactive | inactive | inactive | – | –
COC(=O)c1ccc(CN2C(=O)[C@]3(OCCC=C[C@@H]3C)c3c(Br)cccc32)cc1 | inactive | inactive | inactive | inactive | inactive | – | –
C=CCN1c2ccccc2[C@]23CCC(=O)N(CC4CC4)C2=NC(C(=O)OC)=C(C(=O)OC)[C@H]13 | inactive | inactive | inactive | inactive | inactive | – | –
COCC(=O)N1CCc2nc(-c3ccccc3)c3c(c2C1)CO[C@@H](C)C3 | inactive | inactive | inactive | inactive | inactive | – | –
CCCCc1nc2c(c3c1C[C@H](C)OC3)CN(C(=O)c1cccnc1)CC2 | inactive | inactive | inactive | inactive | inactive | – | –
C=CCN1C=C2C(=O)C(C)(OC(=O)C3CCCC3)C(=O)C=C2C=C1c1ccsc1 (centres undefined) | inactive | inactive | inactive | inactive | inactive | – | –
C=C1C2c3ccccc3C(CC2(C)O[Si](C)(C)C)N1C(=O)OC (centres undefined) | inactive | inactive | inactive | inactive | inactive | – | –
COC(=O)C1=C(C(=O)OC)[C@@H]2N(Cc3ccccc3)c3ccccc3[C@@]23C[C@@H](C(=O)OC)N(C(=O)c2cc(C)oc2C)C3=N1 | inactive | inactive | inactive | inactive | inactive | – | –
COC(=O)[C@@H]1CC[C@H](C)[C@@H](c2ccc(C)cc2)N1C(=O)c1ccc(C=NO[C@H](C)c2cn([C@@H]3COC[C@@H]3O)nn2)cc1 | inactive | inactive | inactive | inactive | inactive | – | –
C=CCO[C@@H]1C=C[C@@H](c2ccccc2)O[C@@H]1COC | inactive | inactive | inactive | inactive | inactive | – | –
COC(=O)N[C@H](CC(C)=O)c1cccc(C(F)(F)F)c1 | inactive | inactive | inactive | inactive | inactive | – | –
CCN1C(=O)NC(c2cccc(C(F)(F)F)c2)C(C(C)=O)=C1C (centres undefined) | inactive | inactive | inactive | inactive | inactive | – | –
CC(C)OC(=O)[C@H]1O[C@H](CCCCOCc2ccccc2)[C@@H](C)[C@H]2O[C@H]21 | inactive | inactive | inactive | inactive | inactive | – | –
COc1cccc(CC(=O)N2CCc3nc(COc4ccccc4)c4c(c3C2)CO[C@@H](C)C4)c1 | inactive | inactive | inactive | inactive | inactive | – | –
COC(=O)C(C(C)=O)[C@@H](NC(=O)NCc1ccccc1)c1ccccc1 (some centres undefined) | inactive | inactive | inactive | inactive | inactive | – | –
COc1ccc(-c2nc3c(c4c2C[C@H](c2ccccc2)OC4)CN(S(=O)(=O)c2ccc(C)cc2)CC3)c(C)c1 | – | 1690 nM (active) | 1.69 µM (active) and 1.9 µM (active) | 2130 nM (active) | inactive | -0.2% [at 1.12 µM] | –
CC(C)C(=O)NC(=O)[C@@H]1CCCN1C(=O)C=Cc1ccccc1 | inactive | inactive | inactive | inactive | inactive | – | inactive
COc1ccc(-c2nc3c(c4c2C[C@H](c2ccccc2)OC4)CN(C(=O)Nc2cccc(C#N)c2)CC3)c(C)c1 | – | inactive | inactive | inactive | inactive | 2.23% [at 1.12 µM] | inactive
COc1ccc(O[C@@H]2[C@H](O)CO[C@@H]2C=CC#Cc2ccccc2)cc1 | inactive | inactive | inactive | inactive | inactive | – | –
N#CCCn1cnc2c1NC=NC2Cl (centres undefined) | inactive | inactive | inactive | inactive | inactive | – | inactive
O=P1(O)Oc2c(c(-c3ccccc3)cc3ccc4ccccc4c23)-c2c(-c3ccccc3)cc3ccc4ccccc4c3c2O1 | inactive | inactive | inactive | inactive | inactive | – | –

Compound | Potency [1] | Potency [2] | Potency [3] | Potency [4] | Potency [5] | activity, negative = inhibition [1] | Potency [6]
O=C1C=C(c2ccccc2)CCC1 | inactive | inactive | inactive | inactive | inactive | – | inactive
C=C(C(C)=O)C(O)c1ccc([N+](=O)[O-])cc1 (centres undefined) | inactive | inactive | inactive | inactive | 1880 nM (active) | – | –
C=CC1=C2C=C(C3CC3)N(Cc3ccc4c(c3)OCO4)C=C2C(=O)C(C)(OC(=O)c2ccco2)C1=O (centres undefined) | – | inactive | inactive | inactive | inactive | 4.05% [at 1.12 µM] | inactive
COC(=O)CC=C[C@@H](C)[C@@H](C=NO[C@H](C)c1cn([C@@H]2COC[C@@H]2O)nn1)N[S+](=O)([O-])c1ccc(C)cc1 | inactive | inactive | inactive | inactive | inactive | – | inactive
CCN1C(=O)NC(c2cccc(F)c2)C(C(C)=O)=C1C (centres undefined) | inactive | inactive | inactive | inactive | inactive | – | –
C[C@H]1[C@@H]2O[C@H]2CCO[C@H]1c1cccc(Br)c1 | inactive | inactive | inactive | inactive | inactive | – | inactive
COc1ccc2c(c1)C(=O)[C@@H](OC(=O)Nc1cc(OC)c(OC)c(OC)c1)[C@H](c1ccc(OC)c(Br)c1)O2 | inactive | inactive | inactive | inactive | inactive | – | inactive
COC(=O)N[C@H](CC(C)=O)c1ccccc1 | inactive | inactive | inactive | inactive | inactive | – | inactive
COCC=CC1=CC2=CC(=O)C(C)(OC(=O)c3cnc4ccccc4n3)C(=O)C2=CN1Cc1ccccc1 (centres undefined) | inactive | inactive | inactive | inactive | inactive | – | inactive
O=P1(O)Oc2c(c(-c3ccccc3)cc3ccccc23)-c2c(-c3ccccc3)cc3ccccc3c2O1 | inactive | inactive | inactive | inactive | inactive | – | inactive
CCOC(=O)NN=Cc1ccccc1-c1cc(OC)ccc1OC | inactive | inactive | inactive | inactive | inactive | – | inactive
COC(=O)NC(CCc1ccccc1)C(C(C)=O)C(=O)OC (centres undefined) | inactive | inactive | inactive | inactive | inactive | – | inactive
CCN1C(=NCc2ccccc2)N[C@@H](c2ccccc2)[C@H](C(=O)OC)[C@H]1C | inactive | inactive | inactive | inactive | inactive | – | inactive
COc1cccc(O[C@H]2C=C[C@@H](c3ccccc3)O[C@H]2CO)c1 | inactive | inactive | inactive | inactive | inactive | – | inactive
CC(=O)OC[C@H]1O[C@@H](ON=C[C@@H](C)[C@H](OCc2ccccc2)C(C)C)[C@@H](OC(C)=O)[C@@H](OC(C)=O)[C@@H]1OC(C)=O | inactive | inactive | inactive | inactive | inactive | – | inactive
C[C@H]1[C@H](O)[C@@H](N=[N+]=[N-])CCO[C@H]1c1ccccc1 | inactive | inactive | inactive | inactive | inactive | – | –
CCOC(=O)CN1C(=O)[C@]2(OCCC=C[C@@H]2C)c2ccccc21 | inactive | inactive | inactive | inactive | inactive | – | inactive
CC(=O)OC[C@H]1O[C@H](C#CC2=CCCCC2)C=C[C@H]1OC(C)=O | inactive | inactive | inactive | inactive | inactive | – | inactive
C[C@@H]1CC2CCC[C@@H]2[C@]2(O1)C(=O)Nc1cccc(Br)c12 (some centres undefined) | inactive | inactive | inactive | inactive | inactive | – | –
CC(=O)C1=C(C)N(Cc2ccccc2)C(=O)NC1c1cccc(C(F)(F)F)c1 (centres undefined) | inactive | inactive | inactive | inactive | inactive | – | inactive
OC[C@H]1O[C@H](c2ccccc2)C=C[C@H]1OCc1cccc(Br)c1 | inactive | inactive | inactive | inactive | inactive | – | inactive
COC(=O)CCCC1=CC2=CC(=O)C(C)(OC(=O)c3cccs3)C(=O)C2=CN1CC(C)C (centres undefined) | inactive | inactive | inactive | inactive | inactive | – | inactive
COC(=O)N[C@H](C(C(=O)OC)=C(C)NCc1ccccc1)c1cccs1 | inactive | inactive | inactive | inactive | inactive | – | –
C=CCN1c2ccccc2[C@]23C[C@@H](C(=O)OC)N(C(=O)c4cccs4)C2=NC(C(=O)OC)=C(C(=O)OC)[C@H]13 | inactive | inactive | inactive | inactive | inactive | – | inactive
COC(=O)C1=C[C@]2(c3ccccc3C[C@H](OC)[C@@H]2C)[C@H]2C=C[C@H]1C2 | inactive | inactive | inactive | inactive | inactive | – | inactive
COC1=C[C@H](C(=O)NCc2ccc(Br)cc2)C(C)C(c2ccccc2)CC1=O (some centres undefined) | inactive | inactive | inactive | inactive | inactive | – | inactive
